Test results: the supplement of paper PMC11732987, “Enantioselective OTUD7B fragment discovery through chemoproteomics screening and high-throughput optimisation” (Communications Chemistry, 2025)

Key:
Assay in all cases: log2 ratio of Biotin-Ahx-Ub-VS probe labelling (fragment/DMSO); higher = less target engagement (more negative = stronger competition), active = hit call of the paper (q ≤ 0.05, log2 ratio ≤ -1)
Conditions in all cases: compound concentration: 200 uM; treatment time: 3 h
USP34 = USP34 (UniProt Q70CQ2)
Summary of the method: (§1)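 Each value is an average log2 ratio of fragment to vehicle, tested by unpaired t-test. The underlying Spectronaut label-free quantities were global-median-normalised, and only proteins with ≥2 unique peptides were included. Triplicate HEK293T lysate samples (495 µg) were exposed to fragment at 200 µM or vehicle for 3 h, then to Biotin-Ahx-Ub-VS at 0.5 µM final for 1 h, before NeutrAvidin enrichment of labelled DUBs, LysC and trypsin digestion, and diaPASEF LC-MS/MS.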

USP36 = biological target: T1, USP36 (UniProt Q9P275)
T1 sequence (whole entry): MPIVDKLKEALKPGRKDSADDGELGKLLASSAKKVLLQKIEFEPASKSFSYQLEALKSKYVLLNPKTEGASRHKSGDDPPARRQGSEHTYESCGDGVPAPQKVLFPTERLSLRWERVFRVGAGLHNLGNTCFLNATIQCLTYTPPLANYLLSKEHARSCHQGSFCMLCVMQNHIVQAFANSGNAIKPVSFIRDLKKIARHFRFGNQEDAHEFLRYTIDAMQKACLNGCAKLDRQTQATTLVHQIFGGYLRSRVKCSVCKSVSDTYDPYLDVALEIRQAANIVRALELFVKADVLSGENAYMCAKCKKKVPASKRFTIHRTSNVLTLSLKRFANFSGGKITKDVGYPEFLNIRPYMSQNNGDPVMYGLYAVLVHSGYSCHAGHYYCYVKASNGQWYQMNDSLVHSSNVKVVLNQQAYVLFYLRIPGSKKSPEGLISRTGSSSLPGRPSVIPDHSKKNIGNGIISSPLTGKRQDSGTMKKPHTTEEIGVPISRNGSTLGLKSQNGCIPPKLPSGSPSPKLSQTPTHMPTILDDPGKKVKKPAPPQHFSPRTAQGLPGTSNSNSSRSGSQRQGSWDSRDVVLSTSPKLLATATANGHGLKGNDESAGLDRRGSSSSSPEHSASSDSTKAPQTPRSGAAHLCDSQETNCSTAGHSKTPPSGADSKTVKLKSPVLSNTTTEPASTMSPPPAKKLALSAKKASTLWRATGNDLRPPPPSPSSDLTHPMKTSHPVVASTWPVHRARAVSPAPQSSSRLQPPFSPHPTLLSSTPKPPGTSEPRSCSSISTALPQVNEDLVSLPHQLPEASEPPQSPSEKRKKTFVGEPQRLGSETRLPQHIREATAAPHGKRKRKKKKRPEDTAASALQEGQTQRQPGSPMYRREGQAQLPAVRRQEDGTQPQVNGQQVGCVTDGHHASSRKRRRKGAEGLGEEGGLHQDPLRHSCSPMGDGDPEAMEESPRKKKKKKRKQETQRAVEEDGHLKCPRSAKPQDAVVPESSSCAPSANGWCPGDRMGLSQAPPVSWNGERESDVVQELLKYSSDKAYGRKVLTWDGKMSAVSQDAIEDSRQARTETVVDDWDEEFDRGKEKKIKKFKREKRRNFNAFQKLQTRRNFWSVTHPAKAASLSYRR
Summary of the method: as §1

USP38 = biological target: T2, USP38 (UniProt Q8NB14)
T2 sequence (whole entry): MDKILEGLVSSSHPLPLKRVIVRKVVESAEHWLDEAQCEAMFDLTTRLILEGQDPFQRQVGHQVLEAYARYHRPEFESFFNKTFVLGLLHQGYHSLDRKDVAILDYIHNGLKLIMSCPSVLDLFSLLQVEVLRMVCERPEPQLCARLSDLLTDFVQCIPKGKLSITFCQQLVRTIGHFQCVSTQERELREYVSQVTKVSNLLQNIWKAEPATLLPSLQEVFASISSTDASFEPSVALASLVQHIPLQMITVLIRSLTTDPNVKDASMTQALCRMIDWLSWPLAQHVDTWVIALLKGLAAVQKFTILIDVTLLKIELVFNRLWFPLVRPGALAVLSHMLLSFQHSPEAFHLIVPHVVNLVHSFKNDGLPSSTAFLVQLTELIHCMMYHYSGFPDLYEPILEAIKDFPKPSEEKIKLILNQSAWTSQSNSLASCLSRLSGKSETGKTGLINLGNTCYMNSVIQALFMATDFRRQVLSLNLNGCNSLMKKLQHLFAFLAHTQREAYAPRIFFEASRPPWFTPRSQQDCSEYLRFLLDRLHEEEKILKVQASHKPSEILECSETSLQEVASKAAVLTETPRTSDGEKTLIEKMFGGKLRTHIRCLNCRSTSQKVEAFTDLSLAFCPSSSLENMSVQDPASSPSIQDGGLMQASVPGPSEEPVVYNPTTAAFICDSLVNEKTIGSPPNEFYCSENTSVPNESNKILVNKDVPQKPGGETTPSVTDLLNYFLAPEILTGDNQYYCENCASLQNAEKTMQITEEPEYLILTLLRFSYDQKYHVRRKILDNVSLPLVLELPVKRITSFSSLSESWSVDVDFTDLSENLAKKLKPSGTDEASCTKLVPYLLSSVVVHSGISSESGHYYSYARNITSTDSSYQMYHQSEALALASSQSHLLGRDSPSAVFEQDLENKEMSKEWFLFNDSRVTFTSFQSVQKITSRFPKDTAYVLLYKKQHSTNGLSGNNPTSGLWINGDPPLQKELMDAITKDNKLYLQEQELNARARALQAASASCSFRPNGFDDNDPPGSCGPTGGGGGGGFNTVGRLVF
Summary of the method: as §1

USP39 = biological target: T3, USP39 (UniProt Q53GS9)
T3 sequence (whole entry): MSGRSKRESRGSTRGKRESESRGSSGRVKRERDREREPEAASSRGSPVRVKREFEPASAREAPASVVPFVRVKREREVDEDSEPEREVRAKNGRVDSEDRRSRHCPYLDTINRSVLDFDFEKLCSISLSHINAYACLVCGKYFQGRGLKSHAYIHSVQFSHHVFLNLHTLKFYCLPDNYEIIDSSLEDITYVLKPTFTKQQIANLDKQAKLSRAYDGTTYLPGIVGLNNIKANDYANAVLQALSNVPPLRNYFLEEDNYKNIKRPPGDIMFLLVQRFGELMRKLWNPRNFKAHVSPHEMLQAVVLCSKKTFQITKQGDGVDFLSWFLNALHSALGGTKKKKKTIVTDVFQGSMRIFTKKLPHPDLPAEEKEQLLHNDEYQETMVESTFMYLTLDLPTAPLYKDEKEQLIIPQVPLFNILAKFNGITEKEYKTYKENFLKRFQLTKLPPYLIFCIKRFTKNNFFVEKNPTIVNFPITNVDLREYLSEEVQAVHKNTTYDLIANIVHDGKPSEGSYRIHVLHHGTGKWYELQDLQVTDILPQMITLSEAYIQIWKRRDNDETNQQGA
Summary of the method: as §1

USP4 = biological target: T4, USP4 (UniProt Q13107)
T4 sequence (whole entry): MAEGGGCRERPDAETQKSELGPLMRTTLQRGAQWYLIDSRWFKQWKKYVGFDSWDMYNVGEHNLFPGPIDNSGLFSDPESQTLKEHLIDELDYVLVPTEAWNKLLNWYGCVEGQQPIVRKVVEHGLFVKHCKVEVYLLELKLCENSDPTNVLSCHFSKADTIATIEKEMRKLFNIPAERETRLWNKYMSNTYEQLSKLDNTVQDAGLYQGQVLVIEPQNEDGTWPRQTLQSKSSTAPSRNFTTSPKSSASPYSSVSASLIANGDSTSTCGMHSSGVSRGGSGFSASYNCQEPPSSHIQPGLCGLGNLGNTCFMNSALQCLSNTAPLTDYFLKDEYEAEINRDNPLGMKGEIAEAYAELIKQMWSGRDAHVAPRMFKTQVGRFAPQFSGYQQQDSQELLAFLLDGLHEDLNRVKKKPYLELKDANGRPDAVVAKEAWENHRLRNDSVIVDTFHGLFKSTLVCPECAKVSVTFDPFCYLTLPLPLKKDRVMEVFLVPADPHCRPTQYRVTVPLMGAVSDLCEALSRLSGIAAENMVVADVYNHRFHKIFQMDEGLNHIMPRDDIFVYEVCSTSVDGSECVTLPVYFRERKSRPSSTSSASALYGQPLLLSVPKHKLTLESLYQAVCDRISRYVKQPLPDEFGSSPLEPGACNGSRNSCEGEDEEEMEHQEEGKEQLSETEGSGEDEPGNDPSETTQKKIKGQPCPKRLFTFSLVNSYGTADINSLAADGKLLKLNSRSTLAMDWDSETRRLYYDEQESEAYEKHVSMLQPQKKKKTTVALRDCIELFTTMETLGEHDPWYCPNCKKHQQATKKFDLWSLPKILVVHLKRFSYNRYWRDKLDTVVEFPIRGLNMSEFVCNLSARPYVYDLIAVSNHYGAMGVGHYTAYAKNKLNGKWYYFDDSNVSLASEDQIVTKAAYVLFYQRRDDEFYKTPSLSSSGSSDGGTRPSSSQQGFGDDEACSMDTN
Summary of the method: as §1

Measured: log2 ratio of Biotin-Ahx-Ub-VS probe labelling

Chain of USP34 (Q70CQ2 whole entry, the tested form may be a part): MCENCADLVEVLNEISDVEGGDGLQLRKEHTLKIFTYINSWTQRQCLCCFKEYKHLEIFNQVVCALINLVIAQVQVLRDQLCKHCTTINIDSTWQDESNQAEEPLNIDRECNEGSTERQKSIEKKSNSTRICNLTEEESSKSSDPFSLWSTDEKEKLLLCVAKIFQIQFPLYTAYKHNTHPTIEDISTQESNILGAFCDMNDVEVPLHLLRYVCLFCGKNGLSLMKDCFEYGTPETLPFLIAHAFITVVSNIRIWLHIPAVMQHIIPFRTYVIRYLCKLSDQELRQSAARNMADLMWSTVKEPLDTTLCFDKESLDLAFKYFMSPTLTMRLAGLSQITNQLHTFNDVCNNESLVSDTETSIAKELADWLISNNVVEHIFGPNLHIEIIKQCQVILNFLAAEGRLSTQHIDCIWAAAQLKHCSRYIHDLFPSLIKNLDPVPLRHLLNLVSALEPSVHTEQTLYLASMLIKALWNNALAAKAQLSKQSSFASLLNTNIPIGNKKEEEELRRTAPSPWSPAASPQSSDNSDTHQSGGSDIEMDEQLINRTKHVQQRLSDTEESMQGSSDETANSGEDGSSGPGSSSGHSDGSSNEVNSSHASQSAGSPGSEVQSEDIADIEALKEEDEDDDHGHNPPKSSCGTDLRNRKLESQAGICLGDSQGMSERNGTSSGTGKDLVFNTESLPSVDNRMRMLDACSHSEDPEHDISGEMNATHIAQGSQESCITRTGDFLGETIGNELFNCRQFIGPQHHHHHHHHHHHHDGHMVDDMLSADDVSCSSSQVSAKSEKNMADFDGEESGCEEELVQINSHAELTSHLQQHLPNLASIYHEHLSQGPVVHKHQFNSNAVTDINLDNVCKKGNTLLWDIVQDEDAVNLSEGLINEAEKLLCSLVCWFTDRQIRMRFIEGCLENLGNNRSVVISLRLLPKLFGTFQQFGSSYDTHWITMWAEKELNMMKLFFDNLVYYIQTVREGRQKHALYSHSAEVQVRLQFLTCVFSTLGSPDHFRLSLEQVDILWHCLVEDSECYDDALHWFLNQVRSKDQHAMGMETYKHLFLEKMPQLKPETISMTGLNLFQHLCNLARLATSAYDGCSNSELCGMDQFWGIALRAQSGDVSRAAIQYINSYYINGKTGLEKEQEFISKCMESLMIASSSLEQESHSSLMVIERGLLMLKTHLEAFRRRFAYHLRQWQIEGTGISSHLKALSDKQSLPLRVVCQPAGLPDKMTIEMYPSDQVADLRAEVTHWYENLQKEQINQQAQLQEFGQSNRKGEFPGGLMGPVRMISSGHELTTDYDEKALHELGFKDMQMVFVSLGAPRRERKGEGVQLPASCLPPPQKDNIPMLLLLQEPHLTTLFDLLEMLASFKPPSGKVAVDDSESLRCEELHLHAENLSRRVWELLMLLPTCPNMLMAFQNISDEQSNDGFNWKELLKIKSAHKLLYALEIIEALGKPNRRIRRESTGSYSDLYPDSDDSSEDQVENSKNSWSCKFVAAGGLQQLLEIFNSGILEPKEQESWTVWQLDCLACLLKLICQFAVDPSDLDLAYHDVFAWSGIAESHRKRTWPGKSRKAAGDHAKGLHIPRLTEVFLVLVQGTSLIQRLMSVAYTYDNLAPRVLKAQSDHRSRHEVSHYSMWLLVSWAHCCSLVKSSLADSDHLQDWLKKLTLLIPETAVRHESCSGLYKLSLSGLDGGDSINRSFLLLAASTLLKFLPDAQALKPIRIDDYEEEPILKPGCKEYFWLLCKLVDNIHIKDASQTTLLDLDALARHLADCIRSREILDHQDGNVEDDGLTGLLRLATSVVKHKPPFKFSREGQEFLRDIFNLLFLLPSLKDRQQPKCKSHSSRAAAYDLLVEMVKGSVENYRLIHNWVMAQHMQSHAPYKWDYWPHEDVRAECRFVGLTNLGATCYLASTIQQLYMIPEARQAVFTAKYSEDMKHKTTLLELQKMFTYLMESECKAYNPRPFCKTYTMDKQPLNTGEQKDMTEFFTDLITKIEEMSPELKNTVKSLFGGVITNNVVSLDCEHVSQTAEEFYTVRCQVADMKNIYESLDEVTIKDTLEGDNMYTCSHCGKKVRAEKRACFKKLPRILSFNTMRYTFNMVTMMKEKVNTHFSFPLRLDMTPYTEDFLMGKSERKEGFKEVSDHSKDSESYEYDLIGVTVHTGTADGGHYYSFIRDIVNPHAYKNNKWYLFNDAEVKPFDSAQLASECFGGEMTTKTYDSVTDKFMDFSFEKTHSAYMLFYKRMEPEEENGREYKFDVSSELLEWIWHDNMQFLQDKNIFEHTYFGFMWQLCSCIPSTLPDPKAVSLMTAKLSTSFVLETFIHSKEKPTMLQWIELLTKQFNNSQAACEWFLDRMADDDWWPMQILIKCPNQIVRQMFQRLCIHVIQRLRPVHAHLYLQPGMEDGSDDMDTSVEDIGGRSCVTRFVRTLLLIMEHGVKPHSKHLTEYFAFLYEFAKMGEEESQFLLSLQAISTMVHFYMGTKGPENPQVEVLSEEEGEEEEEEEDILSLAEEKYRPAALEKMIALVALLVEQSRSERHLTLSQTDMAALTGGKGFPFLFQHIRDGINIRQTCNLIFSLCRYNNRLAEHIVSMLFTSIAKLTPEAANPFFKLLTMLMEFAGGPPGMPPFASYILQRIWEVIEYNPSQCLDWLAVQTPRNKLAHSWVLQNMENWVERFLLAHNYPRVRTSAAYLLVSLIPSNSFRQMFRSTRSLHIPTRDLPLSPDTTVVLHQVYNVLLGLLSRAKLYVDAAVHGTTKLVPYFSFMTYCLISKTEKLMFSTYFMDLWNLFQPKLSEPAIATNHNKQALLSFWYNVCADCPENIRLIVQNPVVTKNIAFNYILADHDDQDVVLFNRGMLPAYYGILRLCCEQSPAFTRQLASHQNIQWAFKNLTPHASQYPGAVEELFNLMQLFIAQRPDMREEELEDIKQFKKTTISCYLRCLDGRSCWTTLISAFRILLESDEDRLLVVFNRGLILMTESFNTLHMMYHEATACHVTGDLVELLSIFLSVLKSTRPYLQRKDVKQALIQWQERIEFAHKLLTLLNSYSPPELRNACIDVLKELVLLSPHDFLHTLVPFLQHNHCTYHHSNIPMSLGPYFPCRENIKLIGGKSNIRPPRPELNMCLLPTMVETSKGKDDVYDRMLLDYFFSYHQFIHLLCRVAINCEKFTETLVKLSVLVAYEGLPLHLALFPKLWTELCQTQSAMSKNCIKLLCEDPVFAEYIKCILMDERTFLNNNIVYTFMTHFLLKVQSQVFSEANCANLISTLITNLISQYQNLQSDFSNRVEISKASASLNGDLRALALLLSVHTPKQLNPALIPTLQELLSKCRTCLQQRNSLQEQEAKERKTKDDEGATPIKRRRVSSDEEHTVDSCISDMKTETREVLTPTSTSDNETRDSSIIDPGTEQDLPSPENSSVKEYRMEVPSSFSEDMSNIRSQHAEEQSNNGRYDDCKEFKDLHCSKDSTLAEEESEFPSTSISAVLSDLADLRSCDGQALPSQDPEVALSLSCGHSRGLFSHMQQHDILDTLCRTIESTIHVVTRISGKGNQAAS

Cc1ccc(N(C(=O)CCl)C2C=CS(=O)(=O)C2)cc1 (stereo not given)
inactive: USP34 -0.0862 | USP36 -0.145 | USP38 0.105 | USP39 0.107 | USP4 0.0944
